# Measurements reported in paper PMC4336329 (PLoS ONE, 2015).
# The campaign covered roughly 310,000 compounds. About 2,200 (0.71%) showed an effect of 50% or more. The effect is printed as a negative number. Many of the other results were omitted from the sample, so strong results are more common in it than they were.
# Target: human ether-à-go-go-related gene (hERG) potassium channel (human, UniProt Q12809)
# Experiment: primary screen, population patch clamp on CHO cells stably expressing hERG; higher = less effect of the substance
# Experimental: Briefly, Chinese hamster ovary (CHO) cells stably expressing the hERG channel were dislodged from tissue culture flasks and dispensed into PPC plates. […] During the recording, background leak currents were estimated by a 100 ms step to -80 mV from an initial holding potential of -70 mV and subtracted from the subsequent current measurement. The campaign was conducted in two phases using slight differences in recording protocol. In the first phase, the initial voltage pulse used a 100 ms step to -30 mV from a holding potential of -70 mV, a 2 s conditioning step to +25 mV, and a 2 s test step to -30 mV. During the second phase of the screen, the potential during the conditioning step was raised to +45 mV. In both phases of the campaign, a secondary voltage pulse was applied using the same parameters as the second phase initial pulse. The initial and secondary pulses were applied in the absence of compound, and upon application of 1 μM and 10 μM test concentrations. Small molecule effects on hERG current density were quantified by […].
# Chain of human ether-à-go-go-related gene (hERG) potassium channel (Q12809 whole entry, looked up): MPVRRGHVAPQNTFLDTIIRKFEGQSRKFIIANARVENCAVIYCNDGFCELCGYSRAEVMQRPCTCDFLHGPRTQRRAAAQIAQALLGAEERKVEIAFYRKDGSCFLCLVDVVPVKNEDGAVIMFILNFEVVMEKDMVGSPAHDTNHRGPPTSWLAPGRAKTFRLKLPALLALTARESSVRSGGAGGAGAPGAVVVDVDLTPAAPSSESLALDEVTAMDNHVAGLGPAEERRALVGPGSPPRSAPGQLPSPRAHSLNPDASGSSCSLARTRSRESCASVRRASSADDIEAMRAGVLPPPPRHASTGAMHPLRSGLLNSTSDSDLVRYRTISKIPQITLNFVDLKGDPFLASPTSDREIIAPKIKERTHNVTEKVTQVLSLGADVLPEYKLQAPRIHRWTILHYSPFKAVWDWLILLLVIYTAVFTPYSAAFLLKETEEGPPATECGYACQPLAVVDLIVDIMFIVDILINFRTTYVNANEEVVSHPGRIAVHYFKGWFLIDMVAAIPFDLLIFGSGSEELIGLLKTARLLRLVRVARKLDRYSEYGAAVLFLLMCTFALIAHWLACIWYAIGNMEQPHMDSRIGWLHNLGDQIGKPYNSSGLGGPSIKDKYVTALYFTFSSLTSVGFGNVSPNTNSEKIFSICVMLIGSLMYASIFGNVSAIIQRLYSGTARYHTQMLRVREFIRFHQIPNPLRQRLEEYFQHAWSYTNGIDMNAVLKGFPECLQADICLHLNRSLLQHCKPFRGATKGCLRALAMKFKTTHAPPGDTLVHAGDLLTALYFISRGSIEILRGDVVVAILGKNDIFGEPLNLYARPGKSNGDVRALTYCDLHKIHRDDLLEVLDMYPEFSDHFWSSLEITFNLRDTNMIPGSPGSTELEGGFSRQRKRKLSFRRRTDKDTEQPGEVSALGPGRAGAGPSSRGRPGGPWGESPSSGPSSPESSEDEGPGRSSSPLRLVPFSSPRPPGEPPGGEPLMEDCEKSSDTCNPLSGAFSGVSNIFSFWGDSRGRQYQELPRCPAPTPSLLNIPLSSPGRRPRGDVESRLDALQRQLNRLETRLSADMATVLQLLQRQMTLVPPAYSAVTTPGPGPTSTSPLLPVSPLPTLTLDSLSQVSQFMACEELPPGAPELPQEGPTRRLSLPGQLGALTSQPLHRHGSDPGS
row,Compound,"hERG current change (%, negative = inhibition) at 1uM"
1,OCC1(CCOc2ccccc2)CCN(Cc2cn[nH]c2-c2ccc(F)cc2)CC1,-46.3%
2,COc1ccc(CN2C3CCCC2CC(NC(=O)Nc2ccccc2)C3)cc1 (stereo not drawn),-64%
3,O=[N+]([O-])c1ccc(NC2CCN(Cc3ccccc3)CC2)c([N+](=O)[O-])c1,-60%
4,CCNC(=O)NC(=O)C(C)N1C(=O)NC(c2ccccc2)(c2ccccc2)C1=O (stereo not drawn),-2.55%
5,COc1ccc(C(=O)CCN2CCN(c3ccccc3OC)CC2)cc1.Cl,-4.48%
6,CCCCn1c(O)c(C(=O)/C=C/c2ccc3c(c2)OCO3)c(=O)[nH]c1=O,11.9%
7,CC(=O)Oc1ccc2c3c(c(=O)oc2c1C)CCCC3,15.5%
8,Cc1cc(C(=O)N2CCCC(N3CCN(c4ccc(F)cc4)CC3)C2)no1 (stereo not drawn),-19.1%
9,COCCNc1nc(SCC(=O)N2CCN(c3ccccc3)CC2)nc2ccccc12,-94.4%
10,Cc1nnsc1C(=O)NNC(=O)c1cccc2ccccc12,9.5%
11,CC(OC(=O)/C(C#N)=C/c1ccc(N(C)C)cc1)C(=O)NCc1ccco1 (stereo not drawn),6.56%
12,Cc1nc2nc(-c3ccc(Cl)cc3)nn2c(C)c1Cl,13.4%
13,CCOC(=O)CSc1nc2c(c(=O)[nH]c(=O)n2C)n1CCCc1ccccc1,1.75%
14,CN1CCN(c2cnn(-c3ccccc3)c(=O)c2Br)CC1,13.2%
15,Cc1ccc(-n2nnnc2SCC(=O)NCC2(N3CCCCC3)CCCCC2)c(C)c1,-201%
16,CCCN1CCN(CC(=O)Nc2nc3ccccc3s2)CC1,-17.9%
17,O=C(NC(=S)Nc1ncc(Br)cc1Br)c1cncc(Br)c1,4.04%
18,CCCN(CC1CC1)C(=O)CSc1nnc(-c2cc(-c3cccs3)nc3ccccc23)o1,6.71%
19,CCCN(CCC)CCCNC(=O)C1CCN(S(=O)(=O)c2cccc3nsnc23)CC1,12.5%
20,Cc1ccc(NC(=O)C(C)Sc2nnc(-c3cccnc3)n2-c2ccccc2)cc1 (stereo not drawn),-86.2%
21,CCOC(=O)c1sc(NC(=O)c2ccc(OC)cc2)nc1C,15.9%

row,Compound,"hERG current change (%, negative = inhibition) at 1uM"
1,COc1ccc(-c2nc(C#N)c(NCCc3ccccc3)o2)cc1OC,10.5%
2,Cc1ccc(Nc2nc(N)nc(CN3CCCCCC3)n2)c(C)c1,-21.7%
3,CC(C)C[C@@H](CO)NC(=O)CC[C@H](NC(=O)OC(C)(C)C)C(=O)N(Cc1ccccc1)Cc1ccccc1,16%
4,COc1ccc(N2C(=O)C(Cl)=C(N3CCCC(C)C3)C2=O)cc1 (stereo not drawn),9.04%
5,CCOc1ccc(C(=O)Nc2ccc(S(=O)(=O)N3C[C@@H]4C[C@@H](C3)c3cccc(=O)n3C4)cc2)cc1,-1.43%
6,O=C1Nc2c(c(=O)[nH]c(=O)n2Cc2ccccc2)C1(NS(=O)(=O)c1ccccc1)C(F)(F)F (stereo not drawn),14.5%
7,CSc1ccc(CN(C)CC(=O)NCc2ccc(F)cc2)cc1,-19.3%
8,Cc1ccc(N(CC(O)CN(C)C)S(=O)(=O)c2ccccc2)cc1.Cl (stereo not drawn),-62.8%
9,CCCCN1C(=O)C(=O)N(CC(=O)NC2CCCc3ccccc32)C1=O (stereo not drawn),8.35%
10,COc1cc(OC)cc(C(=O)N2CCN(Cc3ccccc3Br)CC2)c1,9.25%
11,O=C(Nc1ccccc1N1CCN(C(=O)c2ccc(Cl)cc2)CC1)c1cccc(F)c1,-81.2%
12,Cl.N=c1n(Cc2ccc(Cl)cc2)c2ccccc2n1CC(O)COc1ccccc1 (stereo not drawn),-17.1%
13,Cc1ccc(S(=O)(=O)N2CCN(C(=O)c3nn(C(C)C)c(=O)c4ccccc34)CC2)cc1C,5.96%
14,CC(C)Sc1nc2c(c(=O)[nH]c(=O)n2C)n1Cc1ccc(Cl)cc1,4.3%
15,COc1cc2c(cc1OC)CN(c1nc(CN3CCCCC3)nc3sc4c(c13)CCCC4)CC2,-57.3%
16,CCc1ccc(CN2CCC(n3nccc3NC(=O)c3cccc(F)c3)CC2)cc1,-78.3%
17,O=C(Cc1ccccc1)N1CCN(C2CCCCCC2)CC1.O=C(O)C(=O)O,4.29%
18,COc1ccc(CN2CCC(N(CCc3ccccc3)Cc3ccccc3)CC2)c(OC)c1.O=C(O)C(=O)O,-79.8%
19,CCN(CC)CC(O)CN(c1ccccc1)S(=O)(=O)c1ccc2ccccc2c1.Cl (stereo not drawn),-78.5%
20,COC(=O)c1[nH]c2ccc(Cl)cc2c1NC(=O)CN1CCC(C(N)=O)CC1,10.6%
21,COc1ccc(-c2ccc(S(=O)(=O)n3nc(OC(=O)c4cccs4)cc3N)cc2)cc1,8.64%

row,Compound,"hERG current change (%, negative = inhibition) at 1uM"
1,O=S(=O)(NCCc1ccncc1)c1cc(Br)ccc1F,2.96%
2,Cc1cnc(C(=O)OCC(=O)Nc2cc(S(=O)(=O)N3CCCCC3)ccc2Cl)cn1,19.4%
3,CCN(CC)CCN(Cc1cc2cc(C)ccc2[nH]c1=O)C(=S)Nc1ccccc1,-23.4%
4,O=C(NCc1ccco1)c1cccc(NS(=O)(=O)c2ccccc2F)c1,6.58%
5,Cc1ccc(Cn2c(SCC(=O)N(C)C3CCS(=O)(=O)C3)nc3ccccc3c2=O)cc1 (stereo not drawn),-41.9%
6,COCCNc1c2c(nc3ccccc13)CCC2.Cl,-41.5%
7,Cl.c1ccc(Cn2nnnc2CN2CCCC2)cc1,10.1%
8,Cc1ccccc1C(=O)Nc1ccnn1C1CCN(Cc2cccnc2)CC1,-48.9%
9,O=C(c1ccc(C(F)(F)F)cc1)C1CCCN(C(=O)c2csnn2)C1 (stereo not drawn),9.85%
10,O=C(c1nc2ccccn2c1CN1CCC(Cc2ccccc2)CC1)N1CCCC1,-54.2%
11,CCCOc1ccccc1N/C(N)=N/c1nc(C)cc(C)n1,-59.4%
12,Cc1cc(CNC(=O)CC2C(=O)NCCN2CC(C)(C)C)nn1C (stereo not drawn),10.4%
13,CC(C)(C)NC(=O)CSc1nccn1Cc1ccccc1,5.85%
14,CCN1CCc2c(sc(NC(=S)NC(=O)c3ccco3)c2C(N)=O)C1,15.8%
15,CCN=C1SC(CC(=O)Nc2ccc(C(F)(F)F)cc2)C(=O)N1CC (stereo not drawn),1.51%
16,COc1ccc(C(=O)N2CCC(C(=O)Nc3ccc4c(c3)OCCO4)CC2)cc1,-13.1%
17,Cc1ccccc1SC1CCN(Cc2nc(C3CC3)no2)CC1,-1.23%
18,CCC(=O)/C=C1/Sc2ccccc2N1CC,10.1%
19,CC(C)(C)NC(=O)C(c1ccco1)N(Cc1ccc(F)cc1)C(=O)c1snc(C(N)=O)c1N (stereo not drawn),-6.09%
20,Cc1ccc(OCCC(=O)OCC(=O)NC(=O)NC2CCCCC2)cc1,14.2%
21,O=C(/C=C/c1cccc(Br)c1)NC1CCN(Cc2ccccc2)CC1,-27.7%
